We go through 8 molecules from PubChem BioAssay (NCI).

This is part of a sample that, as a whole, favours compounds with a hit. Of some 83,000 tested, about 20% had one in any assay.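 Step 1: grow cells in 96-well plates. Step 2: add test compound at a single concentration. Step 3: incubate 48 h. Step 4: record percent growth.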 Values without a mark were called inactive. The source made the active and inactive calls. Rule for the calls: active = growth percent below 10; inactive = the rest.

Common to all, as to assay: NCI-60 one-dose screen, 48 h (100 = growth as untreated, 0 = no growth, -100 = all killed)
For one assay, the system named is SK-MEL-2 melanoma. The following applies: 10 µM unless noted.
The test system of the next assay is EKVX NSCLC. The note with it: 10 µM unless noted.
The test system of a further assay is SN12C renal. The following applies: 10 µM unless noted.
The subject of a further assay is TK-10 renal. The following applies: 10 µM unless noted.
The subject of a further assay is ACHN renal. The note with it: 10 µM unless noted.
Another assay has as its system CAKI-1 renal. The note with it: 10 µM.
For the next assay, the system named is A498 renal. The note with it: 10 µM unless noted.
The subject of a further assay is CCRF-CEM leukemia. The note with it: 10 µM unless noted.
The next assay concerns MOLT-4 leukemia. The following applies: 10 µM unless noted.
A further assay relates to SR leukemia. The following applies: 10 µM unless noted.
For another assay, the system named is RPMI-8226 leukemia. The following applies: 10 µM unless noted.
The next assay relates to OVCAR-8 ovarian. The following applies: 10 µM unless noted.
Another assay concerns OVCAR-5 ovarian. The following applies: 10 µM unless noted.
The next assay has as its system OVCAR-4 ovarian. The following applies: 10 µM unless noted.
A further assay has as its system SK-OV-3 ovarian. The following applies: 10 µM unless noted.
The subject of a further assay is IGROV1 ovarian. The following applies: 10 µM unless noted.
For the next assay, the system named is HS 578T breast. The following applies: 10 µM unless noted.
A further assay has as its system NCI/ADR-RES ovarian. The following applies: 10 µM unless noted.
The test system of another assay is UO-31 renal. The following applies: 10 µM unless noted.
A further assay deals with OVCAR-3 ovarian. The note with it: 10 µM unless noted.

As for `O=C(NOC1OC(CO)C(O)C(O)C1O)Nc1ccccc1` (stereo not drawn), the growth with SK-MEL-2 melanoma was 98.3%; with EKVX NSCLC, 102%; with SN12C renal, 91.6%; in the assay with TK-10 renal, 109%; with ACHN renal it was 101%; with CAKI-1 renal, 92.1%. The growth in the assay with A498 renal is 120%; in the assay with CCRF-CEM leukemia, 91%; with MOLT-4 leukemia, 79.7%; with SR leukemia, 75.2%; in the assay with RPMI-8226 leukemia, 87.3%; with OVCAR-8 ovarian, 103%. In addition, the growth in the assay on OVCAR-5 ovarian is 100%; with OVCAR-4 ovarian, 105%; in the assay on SK-OV-3 ovarian, 95.7%; in the assay on IGROV1 ovarian, 111%; in the assay with HS 578T breast it was 103%; with NCI/ADR-RES ovarian, 109%.
As for `COc1cc2ncn3c(=O)c4c5c(sc4nc3c2cc1OC)CCCCC5`, the growth in the assay with SK-MEL-2 melanoma was 113%; with EKVX NSCLC it was 87.9%; in the assay with SN12C renal, 105%; in the assay on UO-31 renal it was 92.5%; with ACHN renal, 94%; in the assay on A498 renal it was 90.9%. Besides, the growth was 103% with CCRF-CEM leukemia; 106% in the assay with MOLT-4 leukemia; 103% in the assay on RPMI-8226 leukemia; 102% in the assay with OVCAR-8 ovarian; 98.6% in the assay on OVCAR-5 ovarian; 101% with OVCAR-4 ovarian. In addition, the growth in the assay with SK-OV-3 ovarian was 99.6%; with IGROV1 ovarian, 79.3%; in the assay with OVCAR-3 ovarian, 98.4%; in the assay with HS 578T breast, 99.7%; with NCI/ADR-RES ovarian, 92.4%.
For the molecule `O=c1[nH]ccc2nc(N3CCC(O)CC3)nc(Nc3cccc(C(F)(F)F)c3)c12`, the growth with SK-MEL-2 melanoma is 25.2%; with EKVX NSCLC, 83%; in the assay with SN12C renal, 61.4%; in the assay on TK-10 renal it was 67.6%; in the assay on ACHN renal it was 67.6%; in the assay with CAKI-1 renal it was 38.6%. Also, the growth in the assay with A498 renal was 93.6%; with MOLT-4 leukemia it was 1.19% (active); in the assay on RPMI-8226 leukemia, 62.6%; in the assay with OVCAR-8 ovarian, 45.3%; in the assay with OVCAR-5 ovarian, 137%; in the assay with OVCAR-4 ovarian it was 91.4%. Moreover, the growth with SK-OV-3 ovarian is 32.3%; in the assay with IGROV1 ovarian it was 71.2%; in the assay on OVCAR-3 ovarian, 68.5%; with HS 578T breast, 80.2%; in the assay with NCI/ADR-RES ovarian, 32.9%.
Regarding `O=c1c(-c2ccc3c(c2)OCO3)coc2c(CO)c(O)ccc12`, the growth with SK-MEL-2 melanoma was -66.3% (active); with EKVX NSCLC it was 3.55% (active); in the assay with SN12C renal, -3.58% (active); in the assay with TK-10 renal, -15.2% (active); in the assay on ACHN renal, -30.5% (active); with A498 renal, -26.7% (active). In addition, the growth in the assay on CCRF-CEM leukemia was 1.63% (active); in the assay with MOLT-4 leukemia, 90.3%; in the assay on SR leukemia it was 13.4%; in the assay with RPMI-8226 leukemia, 2.57% (active); in the assay with OVCAR-8 ovarian, 24.3%; in the assay on OVCAR-5 ovarian, 35.8%. The growth was 41.7% with OVCAR-4 ovarian; -18.3% (active) with SK-OV-3 ovarian; 5.08% (active) in the assay on IGROV1 ovarian; -55.1% (active) with OVCAR-3 ovarian; 6.65% (active) in the assay on HS 578T breast.
`CCCC(=O)Oc1ccc(/C(=C(\C)c2ccc(Cl)cc2)c2ccc(OCCN(CC)CC)cc2)cc1`: the growth in the assay on SK-MEL-2 melanoma was -74.4% (active); in the assay on EKVX NSCLC, 12%; with SN12C renal it was 35.3%; in the assay on UO-31 renal, -65% (active); in the assay on ACHN renal it was -23.2% (active); with A498 renal, 11.5%. The growth was -18.6% (active) in the assay with CCRF-CEM leukemia; -13.1% (active) in the assay on MOLT-4 leukemia; -36.3% (active) in the assay with SR leukemia; -49.5% (active) in the assay on RPMI-8226 leukemia; -48.4% (active) with OVCAR-8 ovarian; 30.4% in the assay on OVCAR-5 ovarian. In addition, the growth in the assay on OVCAR-4 ovarian is 3.08% (active); in the assay with SK-OV-3 ovarian it was -6.52% (active); in the assay with IGROV1 ovarian, 12.5%; with OVCAR-3 ovarian, -64.6% (active); with HS 578T breast, -38.1% (active); with NCI/ADR-RES ovarian, -6.97% (active).
For `CN(C)CCNc1nc2ccccc2c2c(=O)c3ccccc3sc12`, the growth in the assay with SK-MEL-2 melanoma is -11% (active); in the assay on EKVX NSCLC, 30.7%; in the assay with SN12C renal, 32.1%; in the assay with UO-31 renal it was 12.6%; with ACHN renal it was 7.03% (active); with A498 renal, -2.07% (active). Further, the growth was 6.74% (active) with CCRF-CEM leukemia; -4.55% (active) in the assay with MOLT-4 leukemia; -18.1% (active) with SR leukemia; -8.02% (active) in the assay on RPMI-8226 leukemia; 14.6% in the assay with OVCAR-8 ovarian; 46% in the assay with OVCAR-5 ovarian. Further, the growth in the assay on OVCAR-4 ovarian is 38.4%; in the assay on SK-OV-3 ovarian, 31.5%; in the assay with IGROV1 ovarian, 28.5%; in the assay with OVCAR-3 ovarian it was 31.2%; in the assay with HS 578T breast it was 30.3%; with NCI/ADR-RES ovarian it was 20.9%.
On to `CS(=O)(=O)Nc1cccc(-c2ccc3ncnc(Nc4ccc(F)c(Cl)c4)c3c2)c1`, for which the growth was -4.95% (active) in the assay on SK-MEL-2 melanoma; 7.22% (active) in the assay on EKVX NSCLC; 44.2% in the assay with SN12C renal; 21.1% in the assay with UO-31 renal; 22.3% in the assay on ACHN renal; -25.7% (active) in the assay with A498 renal. Further, the growth is 19.1% with CCRF-CEM leukemia; 0.953% (active) with MOLT-4 leukemia; -2.28% (active) with SR leukemia; 18.4% in the assay with RPMI-8226 leukemia; 29% in the assay with OVCAR-8 ovarian; 49.1% in the assay with OVCAR-5 ovarian. Also, the growth is 37% with OVCAR-4 ovarian; -10.8% (active) in the assay with SK-OV-3 ovarian; -3.89% (active) in the assay on IGROV1 ovarian; 11.5% in the assay on HS 578T breast; 39.2% in the assay on NCI/ADR-RES ovarian.
For `COc1cc([C@@H]2c3cc4c(cc3C(OC3O[C@@H]5COC(C)O[C@H]5[C@H](O)[C@H]3O)C3COC(=O)[C@@H]32)OCO4)cc(OC)c1O` (stereo partly drawn), the growth in the assay with SK-MEL-2 melanoma was 74.6%; in the assay with EKVX NSCLC it was 57.8%; with SN12C renal it was 13%; in the assay with TK-10 renal, 72.5%; in the assay on CAKI-1 renal, 9.12% (active); in the assay on A498 renal it was 36.2%. The growth was 6.56% (active) in the assay on CCRF-CEM leukemia; 2.96% (active) in the assay with MOLT-4 leukemia; -3.83% (active) in the assay with SR leukemia; 37.4% in the assay with RPMI-8226 leukemia; 26.9% with OVCAR-8 ovarian; 88.3% with OVCAR-4 ovarian. For the same molecule, the growth was 35% in the assay on SK-OV-3 ovarian, 65.4% with IGROV1 ovarian, 59.3% in the assay with HS 578T breast and 90.4% in the assay with NCI/ADR-RES ovarian.
